Each structure is given as a SMILES string. Hit rate of the full screen: of about 69,000 compounds, about 8,600 (12%) showed an effect of 50% or more. The full list was thinned out, with strong results kept by preference.

The subject of the assay is Plasmodium berghei. The experiment in a line: Screen against P. berghei liver stage (PbLuc), transformed with Luciferase, at 10uM. In kind it is functional, HepG2. Conditions: tested at 10 uM.
With `c1ncn(CC2CN(Cc3ccc4c(c3)OCCO4)CCO2)n1` (stereo unspecified), the INHIBITION is reported as 17.4%.

With `c1coc(-c2nnc(CN(Cc3cccs3)CC3CCCO3)o2)c1` (stereo unspecified), the INHIBITION was determined as 16.6%. Regarding `Cc1ccc(O)c(C(=O)N2CCCC(NC(=O)C(C)C)C2)c1` (stereo unspecified), the INHIBITION was 5.9%. With `CC(C)c1nnc2n1CCN(c1nc3ccccc3o1)C2`, the INHIBITION stood at 16.8%. To `COc1cccc(CN(C)C(=O)CN2CCN(c3nccn3C)CC2)c1` belongs -20.6%. The value for `Cc1cccc(C(=O)N(C)Cc2cc(Br)cs2)n1` was 37.1%; that for `OC1(CN2CCN(c3cccc(C(F)(F)F)c3)CC2)CNCCOC1` (stereo unspecified) was 41.5%. With `O=C(c1ccco1)N1CCO[C@@H]2CN(Cc3nccs3)CC[C@@H]2C1`, the INHIBITION is given as -5.89%. The value for `FC(F)(F)c1cc(-c2cccs2)nc(N2CCN3CCCC3C2)n1` (stereo unspecified) was 25.3%; that for `CNC(=O)[C@H]1CC[C@@H]2[C@@H](CCN2c2ncccn2)O1` was 47.5%; that for `Cc1cc(C)n(CCC(=O)N2CCCC(n3cncn3)C2)n1` (stereo unspecified) was 64.7%. To `Cc1noc(CS(=O)(=O)CC(=O)NC(C)c2ccccc2)n1` (stereo unspecified) belongs 31.2%; to `CCCc1nnc(NCCn2nc(C)c(Cl)c2C)o1`, 13.7%. The value for `O=C(c1c[nH]cn1)N1CCC(F)(F)C2(CCN(c3ccccn3)C2)C1` (stereo unspecified) was 34.6%; that for `Cc1nc(N)nc(C)c1CC(=O)N1CCCCC1c1cccc(F)c1` (stereo unspecified) was 19.3%. Take `O=C1CC(c2cccnc2)c2c(sc3c2CCCC3)N1` (stereo unspecified): the INHIBITION amounted to 26.9%. The value for `CCc1nc(C2CCCN2Cc2nc(Cc3ccccc3)no2)no1` (stereo unspecified) was 31.3%; that for `O=C(Nc1cccnc1N1CCSCC1)c1ccc2c(c1)CCC2` was 38.6%. As for `CNC(=O)[C@@H]1COC[C@H]2CN(C(=O)c3ccc(C)c(F)c3)C[C@H]21`, the INHIBITION amounted to 31.9%.

As to `Cc1c(C(=O)N2CCC(N3CCCCC3)CC2)n(C)c2ccc(Cl)cc12`, the INHIBITION came to 69.3%. On to `Cc1cc(C(=O)NCc2ccnc(OCC(F)(F)F)c2)on1`, for which the INHIBITION was -20.893%.

`COCCN1CCO[C@H]2CCN(C(=O)c3cccs3)CC[C@@H]21`: the INHIBITION stood at -18.3%. To `Cc1nnc(CN(C)CC(=O)NCCc2ccc(F)cc2)n1C` belongs -9.39%; to `CS(=O)(=O)CCCN(CCCO)C1CCc2ccccc21` (stereo unspecified), 21.7%; to `COc1ccccc1N1CCN(Cc2nccc(OC)c2OC)CC1=O`, 40.7%.

Take `Cc1ccc(S(=O)(=O)NC(=O)CCOCc2ccccc2)s1`: the INHIBITION was 36.3%. The value for `CC(C)N1CCC(C(=O)NC[C@H]2CCc3ccccc3O2)CC1` was 61.5%; that for `CCC(Nc1ccc(CCN2CCCCC2)cc1)C(N)=O` (stereo unspecified) was 57.2%.

For the compound `CN(C(=O)OC(C)(C)C)C1CCN(C(=O)c2ccc(Cl)o2)C1` (stereo unspecified), the INHIBITION is -12.3%. The value for `CCCN1CCC(c2nc3ccc(C)cn3n2)CC1` was 29.4%; that for `COC(=O)CC1CN(Cc2c(Cl)ccc3cccnc23)CCO1` (stereo unspecified) was -14.2%. As for `CN1CCN(Cc2ccccc2CNC(=O)c2cc(Br)ccc2F)CC1`, the INHIBITION turned out to be 59.3%.

Turning to `CC1(C)COCCN1C(=O)Cc1cc(Cl)c2c(c1)OCCO2`, the INHIBITION amounted to -117%. The value for `COc1cccc(CCC2CCCN(C(=O)c3ccc(OC)o3)C2)c1` (stereo unspecified) was 68.3%; that for `CSCC(=O)N1CCc2c(cnc(C)c2-c2noc(-c3cscn3)n2)C1` was 16.7%. To `Cc1ccccc1C(=O)NC1CCN(Cc2ncc(C(C)(C)C)o2)CC1` belongs 66.1%; to `CCn1cnnc1C1CCN(C(=O)c2cnc(C)s2)CC1`, 27.6%.

Take `Cc1cnn(CC2CCCCN2C(=O)c2ccccc2-n2cccn2)c1` (stereo unspecified): the INHIBITION is reported as 38.8%. The value for `CC(NC(=O)NCCn1ccnc1)c1ccc2c(c1)OCCO2` (stereo unspecified) was 31.8%. Consider `Cc1ccoc1C(=O)N1CCn2nnc(COc3cccnc3)c2C1`, for which the INHIBITION was 17.1%. The value for `Cc1ccc(N2CCC3(CCN(Cc4csc(C)n4)C3=O)C2)nn1` (stereo unspecified) was 47.5%. For `Cc1csc2ncnc(N3CCCC(Cn4cc(C(C)(C)O)nn4)C3)c12` (stereo unspecified), the INHIBITION was 48.5%. To `CC(C)n1cc(N2CC(C(=O)N3CCC(C(N)=O)CC3)CC2=O)cn1` (stereo unspecified) belongs -23.5%; to `COc1ccc(C2=NOC(C(=O)N3CCCc4ccccc43)C2)cc1` (stereo unspecified), -20.6%. The value for `CN(CCC(F)(F)F)C(=O)c1nc(S(C)(=O)=O)n2ccccc12` was 12.6%. With `Cc1cc2ccccc2n1CCC(=O)N1CCN(C)CC1C(N)=O` (stereo unspecified), the INHIBITION is 34.9%. The value for `CCc1nnc(CN2CCCC(Cn3nc(C)nc3C)C2)o1` (stereo unspecified) was 44.9%; that for `Cc1ncc(CN2CCC(c3nc4cc(Cl)ccc4o3)CC2)s1` was 83.3%. To `O=C(O)c1ccnc(-c2ccnc(N3CCCCCC3)n2)c1` belongs 4.41%; to `CSc1ncccc1C(=O)NCCC(O)c1ccco1` (stereo unspecified), 53.2%.

Take `CC(=O)Nc1ccc(-c2cn(CCn3c(C)cc(C)nc3=O)nn2)cc1`: the INHIBITION stood at -31.1%. The value for `CCSCCC(C)N(C)C(=O)c1ccc(C)o1` (stereo unspecified) was 85.2%. In the case of `Cc1nnc(CN(C)C2CCN(CCc3ccccn3)CC2)o1`, the INHIBITION is reported as 21.5%. The value for `CC(C)CS(=O)(=O)CC(=O)NC(C)c1nnc2n1CCC2` (stereo unspecified) was 31.3%; that for `CCC(C(=O)NC1(COC)CCCC1)n1cccn1` (stereo unspecified) was 8.08%; that for `COCCN(Cc1cccnc1)c1nc(C)nc2oc(C)nc12` was 44.3%. The value for `Cc1cc(C2CCC2)nc(NCC(C)(C)CO)n1` was -7.53%. As for `NC(=O)CNC(c1ccccc1)c1ccccc1`, the INHIBITION is 6.67%. For the compound `O=C(N1CCCO1)[C@@]12CCO[C@@H]1CCN(Cc1cccs1)C2`, the INHIBITION turned out to be 40.1%. The value for `O=C(CCN1CCC(C(=O)c2cc(F)ccc2F)CC1)NC1CC1` was -1.58%. To `O=C(Cc1ccc2c(c1)CCO2)N1CCN(c2nccs2)CC1` belongs 9.14%; to `CCc1ccc(C(=O)N2CCCC2c2c(C)nn(C)c2OC)o1` (stereo unspecified), -11.2%.

For `CC(C)c1noc(CCCC(=O)NC2CCS(=O)(=O)C2)n1` (stereo unspecified), the INHIBITION is reported as -7.46%. Take `Cc1cc(C)n(-c2ccc(N3CCC(O)CC3)nc2)n1`: the INHIBITION is on record as 50.5%. To `Cc1sc2c(C3CCCNC3)nc(Nc3cccc(F)c3)n2c1C` (stereo unspecified) belongs 36.5%; to `COc1ccc2[nH]c3c(c2c1)CN(c1cc(NCCO)nc(N)n1)CC3`, 54.8%. With `CCCN1CCN(C(=O)c2ccc3nc(C)oc3c2)[C@H]2CS(=O)(=O)C[C@H]21`, the INHIBITION worked out at 33%. In the case of `COCCC(=O)N1CCN(CC2CC2)c2nc(C)ccc2C1`, the INHIBITION is -7.24%. Turning to `O=C1CCCN1CC1CN(C(=O)C2CCOCC2)Cc2nccn2C1` (stereo unspecified), the INHIBITION came out at 0.542%.

As to `CC(C)(C(=O)NCC(=O)NC1CC1)c1ccccc1F`, the INHIBITION is recorded as 19.4%. As to `COc1ccc(Cl)cc1CS(=O)(=O)Cc1nc(C)no1`, the INHIBITION is 60.4%. Regarding `CN(C)Cc1nc(C(C)(C)NC(=O)c2ccnn2C)no1`, the INHIBITION came out at 57.6%.

For `CNC(=O)C1CN(C(=O)COc2ccccc2)Cc2cn(C)nc21` (stereo unspecified), the INHIBITION is on record as 42.6%. To `Cc1ncsc1C(=O)N(Cc1cccs1)C1CC1` belongs 6.25%. To `CN1CC(=O)N(c2ccccc2)CC12CCN(CC1CCOCC1)C2` (stereo unspecified) belongs -11.2%; to `c1ccc(-c2cnc(CNC3CCCN(c4cccnn4)C3)o2)cc1` (stereo unspecified), 51.2%; to `O=C(NCC1CC1)[C@H]1C[C@@H]2CCN(Cc3nccs3)C[C@@H]2O1`, 25%. The value for `CCCSc1ncccc1C(=O)NCc1ccc(S(N)(=O)=O)cc1` was -7.29%; that for `COCC(=O)N1CC[C@@H](OCC2CC2)[C@@H]1Cc1cccnc1` was -31.4%. Take `CC(C)(C)CC(=O)N1C[C@H]2CCN[C@H]2C1`: the INHIBITION is reported as 46.4%. With `CCCn1c(C)c(CC(=O)NCCNC(C)=O)c2c1CC(C)(C)CC2=O`, the INHIBITION amounted to -4.52%. The value for `CC(=O)Nc1ccc(CN(C)Cc2snnc2C)cc1` was 34.6%.

As for `Cn1cc(-c2nnn3c2COC(CNCc2ccccn2)C3)cn1` (stereo unspecified), the INHIBITION is listed as 46.3%.

Take `COC(=O)CCn1ccc(=O)c2cc(F)ccc21`: the INHIBITION is 6.34%.

Take `c1ccc(CNC[C@H]2COCc3nc4cccnc4n32)cc1`: the INHIBITION was found to be 54.7%. Take `CNC(=O)NCc1nn(-c2ccccc2)c2c1CCC2`: the INHIBITION is 10.675%.

As for `CCCn1ncc(-c2ccnc(N[C@@H]3C[C@H]4CC[C@@H]3C4)n2)c1C`, the INHIBITION came out at 49.9%.

As for `CN1CCCCc2c1nc1c(c2N)CCC1`, the INHIBITION is listed as 8.46%. Turning to `Fc1cccc(-c2c[nH]c([C@@H]3COCCN3C3CCOCC3)n2)c1`, the INHIBITION stood at -24.1%. Consider `CC(C)Nc1nc2c(s1)C(=O)CN(C)C2`, for which the INHIBITION is 35.2%.

For `CN(C)CCN(C)c1ccc(-c2nc(COc3ccccc3)no2)cn1`, the INHIBITION was determined as 41.3%. Take `Cc1ccc(CNC(=O)NCc2ccco2)s1`: the INHIBITION is on record as 10.7%.

`COCCN1CCc2ncc(CNc3cc(N(C)C)ncn3)n2CC1`: the INHIBITION was 54.1%. To `O=C(Cn1cccnc1=O)NC(Cc1ccsc1)c1cccnc1` (stereo unspecified) belongs 14.7%.

Turning to `CNC(=O)C1(c2cnccn2)CCCN1C(=O)c1ccccc1` (stereo unspecified), the INHIBITION was found to be 35.2%. The value for `Cn1c(CCNc2nccnc2C#N)nc2ccc(F)cc21` was 67.3%. `Cn1nccc1C(=O)N1C[C@@H]2CC[C@H](Oc3cccc(F)c3)[C@@H]2C1`: the INHIBITION was found to be 25.6%.

Take `CCCn1[nH]c(CNc2ccccc2)nc1=O`: the INHIBITION was 32.5%. On to `CCc1ccc(C2CCCN2C(=O)CNC(=O)CCC(C)C)o1` (stereo unspecified), for which the INHIBITION came out at 64.8%. As to `CS(=O)(=O)NCc1noc2c1CN(C(=O)C1CC1)CC2`, the INHIBITION was 30.3%.

With `CC(C)(C)c1nnc2n1C(C(=O)N1CCOCC1)CC2` (stereo unspecified), the INHIBITION is recorded as -3.93%. The value for `O=c1[nH]c2c(c(=O)n1C1CCCCC1)CCC2NCCc1ccccc1` (stereo unspecified) was 37.9%; that for `CNc1ncc(CN(C)c2ncnc3onc(C)c23)cn1` was 62.9%; that for `COc1ccccc1OCCn1c(C)c(C)oc1=O` was 48.2%. For the compound `Cc1nccn1CCCNc1ccc(Cl)c(C#N)n1`, the INHIBITION came out at -9.39%. As for `CN1CCCCc2c1nc1c(c2N)CCCC1`, the INHIBITION is on record as 53.3%.

Source of the values: ChEMBL document CHEMBL4513216, “Probing the Open Global Health Chemical Diversity Library for Multistage-Active Starting Points for Next-Generation Antimalarials” (ACS Infect Dis, 2020).
